In the supplement of paper PMC3334620:
In all, about 33,000 sequences were measured (“E-score (-0.5 to 0.5)”: median about -0.053, highest 2% from about 0.37 on). What follows is part of a selection rich in the highest values, with near analogues and random picks from the rest.

Biological target: Hap1 (UniProt P0CE41)
Experiment: PBM E-score (8-mer binding enrichment) (E-score (-0.5 to 0.5)); higher = stronger / more preferred TF binding
Conditions: protein concentration: 200 nM; construct: GST-DNA-binding domain
Protocol: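 Universal 'all 10-mer' protein binding microarrays (Agilent AMADID 015681) probed with GST-tagged S. cerevisiae TFs (full-length or DBD) made by in vitro transcription/translation (PURExpress), about 100-200 nM. Bound TF was detected with fluorescent anti-GST. Each ungapped 8-mer (which stands for itself and its reverse complement) is scored by the PBM enrichment score (E-score), a modified Wilcoxon-Mann-Whitney statistic from -0.5 to +0.5, computed with the Universal PBM Analysis Suite. Scale: above 0.35 generally sequence-specific binding.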

UniProt P0CE41, sequence (P0CE41 whole entry): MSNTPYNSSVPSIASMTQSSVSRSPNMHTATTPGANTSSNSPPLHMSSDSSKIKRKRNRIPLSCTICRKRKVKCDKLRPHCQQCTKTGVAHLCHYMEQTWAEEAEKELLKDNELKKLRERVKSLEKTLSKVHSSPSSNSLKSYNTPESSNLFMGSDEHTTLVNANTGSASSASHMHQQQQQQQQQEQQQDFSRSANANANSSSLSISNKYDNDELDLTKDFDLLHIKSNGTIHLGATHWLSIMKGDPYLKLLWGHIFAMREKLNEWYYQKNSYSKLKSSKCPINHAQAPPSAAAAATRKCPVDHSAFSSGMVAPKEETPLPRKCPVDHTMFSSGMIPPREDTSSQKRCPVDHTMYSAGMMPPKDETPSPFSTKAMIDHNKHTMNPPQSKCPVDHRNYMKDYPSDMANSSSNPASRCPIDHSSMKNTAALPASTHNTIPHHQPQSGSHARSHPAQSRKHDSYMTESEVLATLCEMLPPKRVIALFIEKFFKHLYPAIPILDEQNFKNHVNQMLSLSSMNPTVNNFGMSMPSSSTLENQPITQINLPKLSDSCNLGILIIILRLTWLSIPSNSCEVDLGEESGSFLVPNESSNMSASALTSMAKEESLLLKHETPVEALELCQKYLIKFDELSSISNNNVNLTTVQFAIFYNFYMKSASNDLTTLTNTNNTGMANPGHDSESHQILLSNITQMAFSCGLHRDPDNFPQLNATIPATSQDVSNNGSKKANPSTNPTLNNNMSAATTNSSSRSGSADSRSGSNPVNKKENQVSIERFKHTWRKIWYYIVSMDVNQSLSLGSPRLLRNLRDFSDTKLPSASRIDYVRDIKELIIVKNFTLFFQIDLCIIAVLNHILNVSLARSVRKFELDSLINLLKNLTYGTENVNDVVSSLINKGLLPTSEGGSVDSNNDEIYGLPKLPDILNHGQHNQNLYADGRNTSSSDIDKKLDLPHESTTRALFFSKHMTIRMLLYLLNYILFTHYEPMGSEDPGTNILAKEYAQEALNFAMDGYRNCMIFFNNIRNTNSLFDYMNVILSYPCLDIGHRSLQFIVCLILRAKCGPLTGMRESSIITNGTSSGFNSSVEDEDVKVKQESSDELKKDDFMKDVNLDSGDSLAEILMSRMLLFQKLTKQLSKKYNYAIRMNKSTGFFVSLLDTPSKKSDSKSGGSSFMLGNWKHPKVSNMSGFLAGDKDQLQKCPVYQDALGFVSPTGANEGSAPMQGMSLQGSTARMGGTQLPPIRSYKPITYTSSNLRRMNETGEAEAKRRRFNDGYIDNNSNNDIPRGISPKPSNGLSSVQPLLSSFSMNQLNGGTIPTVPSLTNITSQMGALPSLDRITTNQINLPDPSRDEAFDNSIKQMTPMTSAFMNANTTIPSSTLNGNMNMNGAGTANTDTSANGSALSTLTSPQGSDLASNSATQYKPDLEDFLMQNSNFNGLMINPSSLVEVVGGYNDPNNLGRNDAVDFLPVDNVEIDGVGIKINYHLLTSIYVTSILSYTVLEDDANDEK

Row | Sequence | PBM E-score
1 | CGGACCGC | 0.367
2 | AAGCCGGG | 0.238
3 | GACGATAC | 0.0839
4 | GTTTCGTA | 0.11
5 | CCTATCAG | -0.147
6 | ACTAAGCC | 0.094
7 | CACCAAGC | -0.174
8 | GGGCATTA | 0.0704
9 | CACCGGTC | 0.227
10 | CATTCGGA | 0.321
11 | ATAGCCGG | 0.397
12 | CCCACCGA | 0.0319
13 | CAGCCGGA | 0.33
14 | GGCAAGCC | -0.0221
15 | ACCGGAAT | 0.36
16 | ATTCGGCA | 0.224
17 | CCAGCACG | -0.13
18 | AGCGATAG | 0.119
19 | CGATTTAC | 0.149
20 | AAAGCCCC | 0.106
21 | CTGGTTTA | -0.309
22 | AACGATAT | -0.0547
23 | GAGGCATA | 0.00364
24 | CGTCCGTC | 0.234
25 | CGGACGGC | 0.327

Row | Sequence | PBM E-score
26 | CGTCCGGC | 0.41
27 | ACACGGAT | 0.209
28 | CGGATTTA | 0.489
29 | CTGTCCGA | 0.317
30 | AATCTCCG | 0.476
31 | GGGTCGTA | 0.0749
32 | AGCGAACT | -0.137
33 | CGTACGAC | -0.0847
34 | GGGGGGTA | 0.047
35 | CGGGCGTA | 0.395
36 | GATATGCA | 0.0359
37 | AGCCAGGC | -0.141
38 | CTCCGGGC | 0.341
39 | CTTTCCGC | 0.194
40 | CGAGATAC | 0.188
41 | ACCCCCGC | 0.217
42 | CGCCGTAA | 0.283
43 | CGTGAGAC | 0.00208
44 | ATCATCGC | 0.0926
45 | TGTCCAAA | -0.133
46 | CGTCCAAA | 0.0813
47 | CCCGTTAA | 0.297
48 | CCGCGGAA | 0.317
49 | ACCAAACT | -0.13
50 | AACTTTTG | -0.0532

Row | Sequence | PBM E-score
51 | ACGGCGAA | 0.0956
52 | CGACCTAA | 0.161
53 | ATCGCCCC | -0.0327
54 | AGAAAAAG | -0.0187
55 | CATGCCGG | 0.298
56 | ATCCGGAT | 0.414
57 | TGGACTAA | -0.117
58 | GACCTCTC | 0.0308
59 | ATTTACCA | 0.0182
60 | ATCTCCAG | 0.0473
61 | ATATCTTC | 0.152
62 | AGTTTGAG | -0.0293
63 | ATTGAACC | -0.0801
64 | ATCGGTCA | 0.318
65 | CGCGGCCG | 0.27
66 | CGGCGATA | 0.472
67 | ATCGGATC | 0.339
68 | GATCAGCC | -0.11
69 | ACCGATAT | 0.43
70 | TGCCGACA | 0.223
71 | TGACTCAA | -0.251
72 | CGGTCCTA | 0.33
73 | ATCCGCTA | 0.306
74 | TATTTGGA | -0.215
75 | ACGGAACA | 0.241

Row | Sequence | PBM E-score
76 | TACCGGCA | 0.353
77 | GAACGCAA | -0.0397
78 | TAGTAGCA | -0.123
79 | GAAGCCGA | 0.308
80 | ATGACCGC | 0.197
81 | CGTGCGAC | -0.0831
82 | GCCACTAC | -0.042
83 | GACGGAAA | 0.314
84 | GGATATAA | 0.382
85 | TGTCCGAA | 0.412
86 | CCCTCGTA | -0.0221
87 | CACCGATA | 0.375
88 | GAAAGGGA | -0.0702
89 | CTCCAGAG | -0.0749
90 | CGTTTACA | -0.145
91 | TGACCTAA | -0.158
92 | CCGAGAGC | 0.396
93 | CGGGCCGA | 0.379
94 | CCGCTCAA | 0.0207
95 | AGTTCGGA | 0.366
96 | GGAAACCA | -0.0131
97 | GAGCGTTA | -0.121
98 | CGGAAGCC | 0.199
99 | AGCCGAGA | 0.267
100 | CGCGGATC | 0.172

Row | Sequence | PBM E-score
101 | ACACGCAG | -0.093
102 | GGGGGATA | 0.134
103 | TACCCGGA | 0.38
104 | ATCCGGTC | 0.329
105 | GAGAATGA | -0.137
106 | ACCGACAG | 0.289
107 | ACTCCGCA | 0.156
108 | GGCCCGAA | 0.384
109 | AACGGACC | 0.327
110 | ACGTACTG | -0.144
111 | TCGGAGAA | 0.405
112 | GGGACTTA | 0.0397
113 | ACCCGGAG | 0.423
114 | ATAGGGAG | -0.147
115 | CGGAGATA | 0.495
116 | GTCCGGAA | 0.416
117 | AGGACACA | -0.0409
118 | AAAGAGCC | -0.12
119 | ACGAGCTA | -0.108
120 | AGCGGAAA | 0.318
121 | CCGGCAAC | 0.373
122 | ACAGCTAC | -0.11
123 | ATTCCCGC | 0.318
124 | ACCCCGGA | 0.37
125 | GGTCCGTA | 0.329

Row | Sequence | PBM E-score
126 | ACGCGAAA | -0.00838
127 | TCCGGCAA | 0.326
128 | ACTCCTAT | -0.141
129 | ACTCCGGA | 0.461
130 | AACTTTCA | -0.106
131 | ATACCGCG | 0.21
132 | CTATTTCC | 0.397
133 | CTCGGAGC | 0.322
134 | TCACGGAA | 0.329
135 | TCCGAAGA | 0.419
136 | CCGGTTCA | 0.267
137 | GCTCTAAC | 0.0397
138 | CGCCGGGA | 0.317
139 | AACTCGGA | 0.345
140 | CGTGTTTA | 0.038
141 | TCTGCGAA | -0.214
142 | TAGCATAA | -0.0142
143 | CCTCGGAG | 0.394
144 | CGGAGTAA | 0.37
145 | GTTTCGGA | 0.389
146 | AACCGGCG | 0.382
147 | ACGGGAAC | 0.101
148 | ACCGAAAC | 0.323
149 | GTGCCGTA | 0.1
150 | GAAAGAGC | -0.138

Row | Sequence | PBM E-score
151 | CTCTGGCA | -0.217
152 | ATCGGCAG | 0.315
153 | CGGAGAAC | 0.36
154 | AACTGAAT | -0.215
155 | GGAATTAC | 0.375
156 | CTCGGATA | 0.371
157 | ACCGGAAA | 0.417
158 | TAGACACA | -0.156
159 | CAGATACG | 0.0074
160 | ATCCGCCG | 0.375
161 | CACTCGGG | 0.159
162 | CATCCGAG | 0.265
163 | CCCGACCG | 0.379
164 | CACCATCC | 0.0474
165 | CCCTCGGC | 0.268
166 | AACGATAC | -0.2
167 | AATCGGAC | 0.345
168 | ATCAAGCG | 0.0373
169 | CGCCCGAA | 0.294
170 | CTCCGGGA | 0.392
171 | ACATGGAC | -0.143
172 | ATCCGCCA | 0.181
